The target in test [1] is Voltage-gated inwardly rectifying potassium channel KCNH2 (Homo sapiens) (UniProt Q12809). Put plainly: Human Ether-a-go-go-Related Gene (hERG) channel small molecule antagonists: fluorescence cell-based qHTS assay (AID 1671200).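 On activity change, negative = inhibition: hERG-expressing U2OS cells given a thallium stimulus after FluxOR II dye loading; series mostly up to about 77 µM.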 Summed up:
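Measured: Tl+ flux via fluorescence (480/540 nm) in hERG-expressing U2OS cells after 1 h dye loading at room temperature.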
For orientation: The hERG channel carries a current that helps repolarise heart muscle cells.

Test [2] concerns the target Cytochrome P450 3A4 (Homo sapiens) (UniProt P08684). Put plainly: Cytochrome P450 Family 3 Subfamily A Member 4 (CYP3A4) small molecule antagonists: luciferase reporter qHTS assay (AID 1671201). On activity change, negative = inhibition: series mostly up to about 120 µM. Summed up:
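Setup: enzyme-substrate mix, compound pin transfer, 10 min RT. Reaction: NADPH regeneration solution, 1 h RT. Readout: detection reagent stops turnover, luminescence measured after 20 min, expressed in relative luminescence units.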

Each structure is given as a SMILES string. Results filed as inconclusive are left out. A call without a number means that no potency is given here. Unmarked numbers belong to inactive results. The source made the active and inactive calls. The call rests on the fitted dose curve; in most records, active means well fitted curve in the direction sought with a large enough effect in the repeat runs; inconclusive means weak or mixed curves; inactive means no such curve, though single readings can be large; an effect the other way counts as inactive or inconclusive.
Further: nearly all actives have a fitted effect of over 50% in size.
Potency means the concentration at half of the fitted maximal effect.

Sequence of Cytochrome P450 3A4 (Homo sapiens) (P08684 whole entry, looked up): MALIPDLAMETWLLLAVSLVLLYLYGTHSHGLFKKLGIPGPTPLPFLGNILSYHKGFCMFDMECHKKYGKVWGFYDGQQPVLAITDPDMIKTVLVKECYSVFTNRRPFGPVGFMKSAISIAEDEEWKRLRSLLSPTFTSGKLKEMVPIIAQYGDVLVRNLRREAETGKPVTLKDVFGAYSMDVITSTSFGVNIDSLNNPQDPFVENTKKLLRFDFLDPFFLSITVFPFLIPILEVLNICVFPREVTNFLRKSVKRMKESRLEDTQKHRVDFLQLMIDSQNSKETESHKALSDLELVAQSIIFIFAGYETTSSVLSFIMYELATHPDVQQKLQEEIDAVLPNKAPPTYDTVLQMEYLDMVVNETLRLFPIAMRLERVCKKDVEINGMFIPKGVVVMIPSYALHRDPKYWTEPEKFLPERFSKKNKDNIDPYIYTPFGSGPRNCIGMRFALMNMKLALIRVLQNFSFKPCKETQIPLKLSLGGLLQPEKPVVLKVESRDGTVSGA
Sequence of Voltage-gated inwardly rectifying potassium channel KCNH2 (Homo sapiens) (Q12809 whole entry, looked up): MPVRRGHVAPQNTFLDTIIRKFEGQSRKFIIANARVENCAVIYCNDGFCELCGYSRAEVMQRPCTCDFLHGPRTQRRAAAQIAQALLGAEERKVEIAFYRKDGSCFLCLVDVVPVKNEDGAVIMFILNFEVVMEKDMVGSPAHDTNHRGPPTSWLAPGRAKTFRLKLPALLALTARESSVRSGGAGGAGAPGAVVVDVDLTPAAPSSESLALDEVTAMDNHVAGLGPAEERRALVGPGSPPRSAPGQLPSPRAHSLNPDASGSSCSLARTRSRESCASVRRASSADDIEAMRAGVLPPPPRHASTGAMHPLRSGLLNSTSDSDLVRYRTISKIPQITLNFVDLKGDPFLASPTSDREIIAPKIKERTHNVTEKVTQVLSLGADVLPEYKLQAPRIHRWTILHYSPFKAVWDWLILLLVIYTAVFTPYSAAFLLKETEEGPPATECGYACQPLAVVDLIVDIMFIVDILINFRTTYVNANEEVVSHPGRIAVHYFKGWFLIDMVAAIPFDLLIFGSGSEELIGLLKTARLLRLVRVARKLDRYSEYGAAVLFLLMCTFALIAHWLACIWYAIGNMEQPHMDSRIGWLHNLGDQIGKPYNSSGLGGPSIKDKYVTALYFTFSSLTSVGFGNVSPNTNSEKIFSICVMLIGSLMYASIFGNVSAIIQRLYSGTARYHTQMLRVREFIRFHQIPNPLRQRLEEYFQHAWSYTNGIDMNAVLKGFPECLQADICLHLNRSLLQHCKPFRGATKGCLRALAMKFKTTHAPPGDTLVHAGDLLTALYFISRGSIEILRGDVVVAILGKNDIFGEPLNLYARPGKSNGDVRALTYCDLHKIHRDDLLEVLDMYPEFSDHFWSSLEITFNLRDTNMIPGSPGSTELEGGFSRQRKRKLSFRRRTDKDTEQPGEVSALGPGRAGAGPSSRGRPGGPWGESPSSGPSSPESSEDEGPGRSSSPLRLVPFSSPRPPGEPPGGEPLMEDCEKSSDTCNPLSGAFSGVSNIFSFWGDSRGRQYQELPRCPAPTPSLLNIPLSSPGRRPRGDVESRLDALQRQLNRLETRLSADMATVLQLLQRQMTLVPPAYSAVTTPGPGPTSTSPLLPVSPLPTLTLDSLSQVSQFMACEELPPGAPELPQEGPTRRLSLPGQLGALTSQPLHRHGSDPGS

For `O=C1c2ccccc2C(=O)c2c(Cl)cccc21`, in test [1], the Potency entry is “inactive”. On the same count and under the same terms, with `CO[Si](OC)(c1ccccc1)c1ccccc1` the entry was “inactive”; with `O=c1[nH]cccc1O`, “inactive”; with `CC(=O)Nc1ccc(N=Nc2cc(C)ccc2O)cc1`, “inactive”. Consider `Cc1ccc(C2OC[C@@H]3OC(c4ccc(C)cc4)O[C@H]([C@H](O)CO)[C@@H]3O2)cc1` (stereo partly specified), for which the Potency entry in test [1] is “inactive”. Same read-out and setting: with `CN(C/C=C/c1ccccc1)Cc1cccc2ccccc12` the figure was 2.39 µM (active); with `C=CC(=O)O[C@H]1C[C@@H]2CC[C@@]1(C)C2(C)C`, “inactive”; with `CCOC(=O)[C@H](O)[C@@H](O)C(=O)OCC`, “inactive”. Same read-out and setting: for `CN[C@H]1CC[C@@H](c2ccc(Cl)c(Cl)c2)c2ccc(S(N)(=O)=O)cc21` the value was 9.77 µM (active); for `Nc1cc([N+](=O)[O-])ccc1Cl`, “inactive”. In the case of `COc1cc([C@@H]2c3cc4c(cc3[C@@H](O[C@@H]3O[C@@H]5CO[C@@H](C)O[C@H]5[C@H](O)[C@H]3O)[C@H]3COC(=O)[C@H]23)OCO4)cc(OC)c1O`, the Potency entry in test [1] was “inactive”.

Regarding `O=[N+]([O-])c1ccc(O)c2ncccc12`, the Potency entry in test [1] was “inactive”. On the same count and under the same terms, for `NC(=O)C1CO1` (stereo unspecified) the value was “inactive”; for `CC(c1cc(C(C)(C)C)cc(C(C)(C)C)c1O)c1cc(C(C)(C)C)cc(C(C)(C)C)c1O`, “inactive”. As to `Cc1cccc2c1ccc1ccccc12`, the Potency entry in test [1] is “inactive”. Consider `O=C(Cl)c1ccc(Cl)cc1Cl`, for which, in test [1], the Potency result was “inactive”. On to `CC(C)(C)c1ccc(OC2CCCCC2O)cc1` (stereo unspecified), for which the Potency result in test [1] is “inactive”. Take `ClC(c1ccccc1)(c1ccccc1)c1ccccc1`: the Potency entry in test [1] was “inactive”. Still for that read-out and setting: with `c1ccc2cc3c4ccccc4c4ccccc4c3cc2c1` the entry was “inactive”; with `Cc1cc(C)c(O)c(C(C)(C)C)c1`, “inactive”; with `C=Cc1ccncc1`, “inactive”. In the case of `CCCCCCCCCCCCN1CCCC1=O`, in test [1], the Potency entry was “inactive”. `CC(C)=NNC(N)=S`: the Potency entry in test [1] was “inactive”. As to `CCC1(C)C(=O)N(Cl)C(=O)N1Cl` (stereo unspecified), the Potency entry in test [1] is “inactive”.

On to `CCCC(=O)c1cc(O)c(O)cc1O`, for which the Potency result in test [1] was “inactive”. Take `c1ccc(-c2ccc(C(c3ccccc3)n3ccnc3)cc2)cc1` (stereo unspecified): the Potency in test [1] was 7.56 µM (active). On the same count and under the same terms, for `CC(C)C(=O)C(C)C` the value was “inactive”; for `Clc1ccc2c(Cl)ccnc2c1`, “inactive”. For `Nc1cc([N+](=O)[O-])cc(Cl)c1O`, the Potency entry in test [1] was “inactive”. The same measure, in the same setting: for `CCN(CC)c1ccc(N=Nc2ccccc2)cc1` the value was “inactive”. Same read-out and setting: for `CN1CCN(CCCN2c3ccccc3Sc3ccc(C(F)(F)F)cc32)CC1` the value was 2.68 µM (active); for `COc1cc(OC)nc(NC(=O)NS(=O)(=O)Nc2ccccc2C(=O)N(C)C)n1`, “inactive”. In the case of `C=CC(C)(C)O`, the Potency entry in test [1] and in test [2] was “inactive” throughout. Turning to `SC1CCCCC1`, the Potency entry in test [1] and in test [2] was “inactive” throughout. Turning to `C=CC(=O)OCCOC1C2CCC1C1CC=CC12` (stereo unspecified), the figures for the activity change, negative = inhibition in test [1] and in test [2] were 2.03% [at 15.8 µM] and -3.35% [at 23.6 µM], respectively.

For the compound `Clc1nc(C(Cl)(Cl)Cl)c(Cl)c(Cl)c1Cl`, the Potency in test [1] is 49 µM (active); in test [2], 3.99 µM (active). On the same counts, the results for `CC/C=C(\C)C=O` are “inactive” and “inactive”.

Regarding `Cc1c[nH]c(=O)[nH]c1=O`, the Potency result in test [1] and in test [2] was “inactive” in each case. For the compound `C=C1C(CCl)(CCl)C2(Cl)C(Cl)C(Cl)C1(Cl)C2(Cl)Cl` (stereo unspecified), the figures for the Potency in test [1] and in test [2] were 43.1 µM (active) and 0.991 µM (active), respectively. On to `CCOc1nc(F)cc2nc(S(=O)(=O)Nc3c(Cl)cccc3C(=O)OC)nn12`, for which, in test [1], the Potency entry is “inactive”. For the same compound, in test [2], the Potency is 35.6 µM (active). Taken in the same sequence, the figures for `CCN(CC)c1ccc(C=O)cc1` were “inactive” and “inactive”. For `N#Cc1nc(Cl)c(Cl)c(Cl)c1Cl`, the Potency entry in test [1] and in test [2] was “inactive” each time. Turning to `O=c1cc[nH]cc1`, the Potency result in test [1] and in test [2] was “inactive” in each case. For the compound `CCc1cccc(C)c1N(C(=O)C(=O)O)C(C)COC` (stereo unspecified), the Potency entry in test [1] and in test [2] was “inactive” throughout. For `Cc1cc(F)ccc1-c1cc(N2CC[C@@H](O)[C@H]2CO)ncc1N(C)C(=O)C(C)(C)c1cc(C(F)(F)F)cc(C(F)(F)F)c1`, the Potency result in test [1] is “inactive”. The Potency in test [2] was 3.12 µM (active). Taken in the same sequence, the figures for `C=C(C)CCO` were “inactive” and “inactive”.

As for `C=C(C)C1CCC(C)CC1O` (stereo unspecified), the Potency result in test [1] and in test [2] was “inactive” in each case.

Take `O=C(O)C[C@H](O)C[C@H](O)/C=C/c1c(C2CC2)nc2ccccc2c1-c1ccc(F)cc1`: the activity change, negative = inhibition in test [1] was 2.63% [at 15.8 µM]; in test [2] it was -3.86% [at 23.6 µM].

Regarding `CC(C)(C)C1=CC(=O)C(C(C)(C)C)=CC1=O`, the Potency entry in test [1] and in test [2] was “inactive” each time. Regarding `Oc1ccc(C2(c3ccc(O)c(C4CCCCC4)c3)CCCCC2)cc1C1CCCCC1`, the Potency entry in test [1] was “inactive”. In addition, the Potency in test [2] is 14.2 µM (active).

In the case of `CCC(O)CO` (stereo unspecified), the Potency entry in test [1] and in test [2] was “inactive” in each case. As for `Brc1cc(Br)cc(Br)c1`, the Potency entry in test [1] and in test [2] was “inactive” throughout. As to `O=C(CCCCCCCCc1cccnc1)N1CCC(C=C(c2ccccc2)c2ccccc2)CC1`, the figures for the Potency in test [1] and in test [2] were 6.92 µM (active) and 0.399 µM (active), respectively.

Take `Cc1c(Cl)c(=O)oc2cc(O)ccc12`: the Potency entry in test [1] and in test [2] was “inactive” in each case. In the case of `CCCCNc1ccc(NCCCC)c2c1C(=O)c1ccccc1C2=O`, the activity change, negative = inhibition in test [1] is -6.35% [at 15.8 µM]; in test [2], 15.3% [at 23.6 µM]. In the case of `CN1CCN(c2ccccc2/C=C2\SCCN(c3ccc(Cl)c(Cl)c3)C2=O)CC1`, the Potency is 2.19 µM (active) in test [1] and 3.99 µM (active) in test [2]. On the same counts, the results for `Nc1ccc2c(S(=O)(=O)O)cccc2c1S(=O)(=O)O` are “inactive” and “inactive”. On the same counts, the results for `CCC(=O)OC/C=C(\C)CCC=C(C)C` are “inactive” and “inactive”.

For `O=C1OC(=O)c2cc(-c3ccc4c(c3)C(=O)OC4=O)ccc21`, the Potency result in test [1] and in test [2] was “inactive” in each case. As for `CCc1c(C)cc(N)c(CC)c1N`, the Potency result in test [1] was “inactive”. In addition, the Potency in test [2] was 15.9 µM (active). Taken in the same sequence, the figures for `CC(CC(C)(C)C)CC(C)(C)CC(C)(C)C` (stereo unspecified) were “inactive” and “inactive”. On the same counts, the results for `CSc1nnc(C(C)(C)C)c(=O)[nH]1` are “inactive” and “inactive”. Taken in the same sequence, the figures for `CCOC(=O)C1=NN(c2ccc(Cl)cc2Cl)C(C)(C(=O)OCC)C1` (stereo unspecified) were 43.6 µM (active) and 35.6 µM (active). In the case of `Nc1ccc(Cl)c([N+](=O)[O-])c1`, the Potency result in test [1] and in test [2] was “inactive” each time.
